Test [1] concerns the target Sphingosine kinase 1 (Homo sapiens) (UniProt Q9NYA1). Conditions: at 1 µM.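 Also: mean SPHK1 inhibition value reported from the GSK PKIS kinase panel screen.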
For test [2], the target named is T1, Sphingosine kinase 2 (Homo sapiens) (UniProt Q9NRA0).
T1 sequence (whole entry): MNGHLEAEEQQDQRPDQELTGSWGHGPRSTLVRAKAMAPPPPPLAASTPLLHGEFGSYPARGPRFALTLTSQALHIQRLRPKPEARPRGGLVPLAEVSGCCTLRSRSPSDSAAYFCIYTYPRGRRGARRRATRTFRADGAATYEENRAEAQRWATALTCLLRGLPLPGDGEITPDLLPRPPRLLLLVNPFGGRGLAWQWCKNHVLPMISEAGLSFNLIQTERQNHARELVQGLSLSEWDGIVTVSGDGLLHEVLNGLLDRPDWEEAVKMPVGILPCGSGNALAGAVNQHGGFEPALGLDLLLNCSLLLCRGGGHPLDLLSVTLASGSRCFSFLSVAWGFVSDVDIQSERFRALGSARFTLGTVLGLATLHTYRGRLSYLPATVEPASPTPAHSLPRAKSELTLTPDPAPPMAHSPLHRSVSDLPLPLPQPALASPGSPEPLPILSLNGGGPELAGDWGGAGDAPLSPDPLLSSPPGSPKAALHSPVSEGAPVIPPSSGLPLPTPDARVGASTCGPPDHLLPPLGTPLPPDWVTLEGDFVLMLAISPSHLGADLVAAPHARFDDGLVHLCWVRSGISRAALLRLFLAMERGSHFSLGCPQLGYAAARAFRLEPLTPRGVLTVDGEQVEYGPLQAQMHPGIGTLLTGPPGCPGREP
Conditions: at 0.1 µM.

Test [3] deals with T1, Sphingosine kinase 2 (Homo sapiens). Conditions: at 1 µM.
Test [4] addresses Casein kinase II subunit alpha (Homo sapiens) (UniProt P68400). Conditions: at 0.1 µM.
For test [5] the target is unchanged. Conditions: at 1 µM.
In test [6] the target is T2, Inhibitor of nuclear factor kappa-B kinase subunit alpha (Homo sapiens) (UniProt O15111).
T2 sequence (whole entry): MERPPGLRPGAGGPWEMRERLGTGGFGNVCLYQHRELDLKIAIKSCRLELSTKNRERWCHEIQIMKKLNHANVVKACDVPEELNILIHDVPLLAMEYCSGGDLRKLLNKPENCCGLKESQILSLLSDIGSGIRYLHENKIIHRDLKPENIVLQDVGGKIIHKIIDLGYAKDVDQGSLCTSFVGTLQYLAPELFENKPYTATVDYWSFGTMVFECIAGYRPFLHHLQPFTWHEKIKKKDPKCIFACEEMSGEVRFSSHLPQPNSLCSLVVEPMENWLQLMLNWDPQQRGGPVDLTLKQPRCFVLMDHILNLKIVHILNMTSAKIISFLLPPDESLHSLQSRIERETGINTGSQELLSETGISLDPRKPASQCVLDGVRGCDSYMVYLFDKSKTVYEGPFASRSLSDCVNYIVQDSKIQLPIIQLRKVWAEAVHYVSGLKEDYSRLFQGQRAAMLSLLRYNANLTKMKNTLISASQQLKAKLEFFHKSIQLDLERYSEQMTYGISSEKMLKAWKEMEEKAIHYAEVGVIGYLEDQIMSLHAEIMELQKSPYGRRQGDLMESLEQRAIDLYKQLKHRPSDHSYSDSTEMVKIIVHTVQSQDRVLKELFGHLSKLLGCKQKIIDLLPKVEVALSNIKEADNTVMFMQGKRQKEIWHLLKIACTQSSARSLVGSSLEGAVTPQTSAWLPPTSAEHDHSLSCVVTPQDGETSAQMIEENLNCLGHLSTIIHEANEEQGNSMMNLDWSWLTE
Conditions: at 0.1 µM.

Test [7] concerns the target T2, Inhibitor of nuclear factor kappa-B kinase subunit alpha (Homo sapiens). Conditions: at 1 µM.
In test [8] the target is T3, Inhibitor of nuclear factor kappa-B kinase subunit beta (Homo sapiens) (UniProt O14920).
T3 sequence (whole entry): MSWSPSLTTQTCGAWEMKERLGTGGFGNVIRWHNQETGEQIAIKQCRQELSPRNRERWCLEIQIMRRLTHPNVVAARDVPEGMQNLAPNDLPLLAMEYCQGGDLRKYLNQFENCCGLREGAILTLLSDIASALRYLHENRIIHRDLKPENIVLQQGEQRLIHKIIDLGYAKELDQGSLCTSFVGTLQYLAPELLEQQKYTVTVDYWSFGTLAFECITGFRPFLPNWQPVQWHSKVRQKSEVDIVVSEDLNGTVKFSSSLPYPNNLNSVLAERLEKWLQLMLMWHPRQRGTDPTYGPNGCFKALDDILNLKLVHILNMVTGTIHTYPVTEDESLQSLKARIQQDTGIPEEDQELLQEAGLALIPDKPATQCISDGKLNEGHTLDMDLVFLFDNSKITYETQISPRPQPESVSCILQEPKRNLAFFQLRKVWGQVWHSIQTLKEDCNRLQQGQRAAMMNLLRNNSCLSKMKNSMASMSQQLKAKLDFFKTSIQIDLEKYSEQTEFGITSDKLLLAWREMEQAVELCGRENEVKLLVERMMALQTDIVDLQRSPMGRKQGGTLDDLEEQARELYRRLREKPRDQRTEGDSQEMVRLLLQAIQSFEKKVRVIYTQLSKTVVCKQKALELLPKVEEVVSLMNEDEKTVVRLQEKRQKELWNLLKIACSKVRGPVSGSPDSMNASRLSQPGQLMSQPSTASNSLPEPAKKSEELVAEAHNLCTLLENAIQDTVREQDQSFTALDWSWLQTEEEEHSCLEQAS
Conditions: at 0.1 µM.

The target of test [9] is T3, Inhibitor of nuclear factor kappa-B kinase subunit beta (Homo sapiens). Conditions: at 1 µM.
The target of test [10] is T4, Inhibitor of nuclear factor kappa-B kinase subunit epsilon (Homo sapiens) (UniProt Q14164).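 Also: mean inhibition of IKKε reported, from the GSK PKIS dataset.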
T4 sequence (whole entry): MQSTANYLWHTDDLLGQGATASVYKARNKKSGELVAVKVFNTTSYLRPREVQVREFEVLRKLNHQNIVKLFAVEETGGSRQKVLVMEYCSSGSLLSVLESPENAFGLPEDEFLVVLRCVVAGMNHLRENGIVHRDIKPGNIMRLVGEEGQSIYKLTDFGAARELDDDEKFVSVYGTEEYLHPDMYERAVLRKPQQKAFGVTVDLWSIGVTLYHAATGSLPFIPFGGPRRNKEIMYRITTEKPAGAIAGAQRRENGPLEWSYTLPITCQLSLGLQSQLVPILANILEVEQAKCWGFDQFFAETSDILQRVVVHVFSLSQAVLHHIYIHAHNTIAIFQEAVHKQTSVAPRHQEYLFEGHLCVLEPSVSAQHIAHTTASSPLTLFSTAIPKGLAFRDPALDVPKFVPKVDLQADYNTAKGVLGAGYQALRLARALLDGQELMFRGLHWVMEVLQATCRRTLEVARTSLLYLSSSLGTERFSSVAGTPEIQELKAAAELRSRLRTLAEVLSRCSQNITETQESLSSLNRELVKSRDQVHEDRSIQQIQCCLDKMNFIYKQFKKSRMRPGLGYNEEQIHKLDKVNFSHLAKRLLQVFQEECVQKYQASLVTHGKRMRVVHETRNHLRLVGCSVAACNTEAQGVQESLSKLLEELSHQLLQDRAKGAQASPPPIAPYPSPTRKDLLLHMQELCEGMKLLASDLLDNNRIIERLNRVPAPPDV
Conditions: at 0.1 µM.

Sequence of Casein kinase II subunit alpha (Homo sapiens) (P68400 whole entry, looked up): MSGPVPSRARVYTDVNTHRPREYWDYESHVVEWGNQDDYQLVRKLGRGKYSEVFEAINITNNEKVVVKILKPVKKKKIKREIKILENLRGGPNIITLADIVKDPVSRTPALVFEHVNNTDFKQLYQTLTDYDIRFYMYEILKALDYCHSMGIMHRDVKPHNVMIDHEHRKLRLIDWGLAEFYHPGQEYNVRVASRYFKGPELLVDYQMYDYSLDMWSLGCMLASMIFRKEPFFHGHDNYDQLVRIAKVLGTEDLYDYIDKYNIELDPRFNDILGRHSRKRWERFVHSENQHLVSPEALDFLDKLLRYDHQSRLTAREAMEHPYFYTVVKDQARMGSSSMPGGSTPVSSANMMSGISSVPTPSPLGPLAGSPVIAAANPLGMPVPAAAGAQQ
Sequence of Sphingosine kinase 1 (Homo sapiens) (Q9NYA1 whole entry): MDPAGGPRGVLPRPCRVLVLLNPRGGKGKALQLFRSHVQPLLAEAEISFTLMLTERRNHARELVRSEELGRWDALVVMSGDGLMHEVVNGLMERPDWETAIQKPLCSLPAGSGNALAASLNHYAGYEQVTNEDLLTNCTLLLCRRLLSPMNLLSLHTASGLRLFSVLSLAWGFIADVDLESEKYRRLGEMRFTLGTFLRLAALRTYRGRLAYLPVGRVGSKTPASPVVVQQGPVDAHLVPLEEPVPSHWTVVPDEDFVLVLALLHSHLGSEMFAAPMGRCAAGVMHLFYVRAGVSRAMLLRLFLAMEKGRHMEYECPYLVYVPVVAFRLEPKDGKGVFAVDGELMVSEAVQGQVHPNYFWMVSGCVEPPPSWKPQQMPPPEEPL

One may read the inhibition as the change of the read-out against control, counted positive when it falls. As for `FC(F)(F)c1ccc(-c2nn3ncccc3c2-c2ccnc(Nc3ccc4c(c3)OCCO4)n2)cc1`, the inhibition in test [1] worked out at 0.29%; in test [2], 3.37%; in [3], 4.75%; in test [4] it was 8.02%; in test [5], 19.8%; in test [6], 1.17%. Further, the inhibition in test [7] is 0.75%; in test [8], 0.04%; in test [9], 2.22%; in test [10], 1.97%.
Turning to `COc1ccc(-c2nn3ncccc3c2-c2ccnc(Nc3cccc(C(F)(F)F)c3)n2)cc1`, the inhibition in test [1] is 1.42%; in test [2], -1.04%; in test [3], -0.08%; in test [4] it was 6.68%; in test [5], 1.12%; in test [6] it was 3.17%. In addition, the inhibition in test [7] came out at 8.21%; in [8], 3.3%; in test [9], 4.64%; in test [10] it was 4.96%.
For the molecule `CCOc1nccc2c1nc(-c1nonc1N)n2CC`, the inhibition in [1] was 7.65%; in [2] it was -0.3%; in [3], 0.06%; in [4], 5.33%; in test [5], 14.6%; in [6], 2.3%. Also, the inhibition worked out at 3.59% in test [7], 0.86% in [8], 5.41% in test [9] and 7.17% in [10].
Turning to `Nc1nccc(C#Cc2cncnc2Nc2ccc(OCc3cccc(F)c3)c(Cl)c2)n1`, the inhibition in test [1] is -0.71%; in [2], 0.13%; in test [3], -9.13%; in [4], 1.6%; in [5], 2.69%; in test [6] it was 7.39%. Besides, the inhibition in [7] was 2.46%; in test [8], 2.27%; in [9] it was -0.17%; in [10] it was 4.71%.
As to `Cc1cc(Cl)cc2c1NC(=O)C2=NNc1ccc(S(N)(=O)=O)cc1`, the inhibition in [1] was -2.79%; in test [2], -0.11%; in [3], -2.78%; in test [4], 3.02%; in [5], 8.79%; in test [6] it was 1.51%. Besides, the inhibition in test [7] came out at 10.1%; in [8], 8.97%; in [9] it was 7.33%; in test [10], 6.15%.
As for `Cc1ccc(C(=O)NC2CC2)cc1-c1ccc2[nH]ncc2c1`, the inhibition in test [1] was -1.63%; in test [2], -1.1%; in test [3], 0.65%; in test [4], -2.79%; in [5], -1.68%; in test [6], 7.28%. Besides, the inhibition in [7] was -2.31%; in test [8], -3.22%; in test [9], -2.64%; in [10], -3.17%.
In the case of `N#Cc1cccc(Nc2nccc(-c3cnn4ncccc34)n2)c1`, the inhibition in test [1] is -1.39%; in [2], 0%; in test [3], -6.48%; in test [4], 20.4%; in test [5], 63.9%; in [6] it was 9.53%. For the same molecule, the inhibition in test [7] is 31%; in test [8] it was 7.83%; in test [9], 20.5%; in [10] it was 7.68%.
For `c1ccc(Cc2nc3ccc(Nc4ncnc5ccccc45)cc3[nH]2)cc1`, the inhibition in test [1] was -0.48%; in test [2], 0.11%; in [3], -0.64%; in test [4] it was 3.02%; in test [5], 9.95%; in [6] it was -0.9%. The inhibition in [7] was determined as 6.86%; in test [8], 5.53%; in test [9] it was 8.45%; in test [10], 5.38%.
On to `Nc1nccc(-c2c(-c3ccc(F)cc3)ncn2CCCN2CCOCC2)n1`, for which the inhibition in test [1] is -6.06%; in test [2] it was -0.3%; in [3], 0.84%; in test [4] it was 2.78%; in test [5], 4.35%; in [6], 3.83%. Also, the inhibition in test [7] was 5.27%; in test [8], 6.3%; in test [9], 5.49%; in [10], 4.76%.
For the molecule `CCn1c(-c2nonc2N)nc2c(C#CC(C)(C)O)nc(OCCNC)cc21`, the inhibition was 0.34% in [1]; 0.23% in test [2]; 3.77% in test [3]; 3.96% in test [4]; 3.67% in test [5]; 8.37% in test [6]. In addition, the inhibition in test [7] came to 7.87%; in test [8], 7.32%; in test [9] it was 8.81%; in test [10], 15.2%.

(Values after ChEMBL document CHEMBL1961873, “Compounds: GSK PKIS; Assays: Nanosyn kinase panel” (2012).)
